Compound activity from PubChem.
TIM10 inh: growth inhibitors of isogenic TIM10 control yeast, primary screen, counter-screen for tim10-1 yeast inhibitor project, luminescence, uHTS | inhibition, % at 10 µM | AID 463195, 2010 | actives 1.4% (n = 330,000) | S. cerevisiae TIM10 strain growth, BacTiter-Glo luminescence, 24 h;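 active = inhibition of 40% or more at the single tested concentration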;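 note: wild-type TIM10 isogenic control strain grown at permissive 25 °C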
PfHsp90 yeast 2: growth inhibition of PfHsp90-expressing yeast, primary screen, antimalarial PfHsp90 inhibitor project, S. cerevisiae, BacTiter-Glo luminescence, single point, set 2 | inhibition, % at 9.4 µM | actives 0.32% (n = 310,000) | BacTiter-Glo ATP, 48 h; yeast lacking PDR1 and PDR3 efflux regulators;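 active = every replicate shows inhibition above about 80%, whatever the replicate mean, limit read from the data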
tim23-1 inh: growth inhibitors of tim23-1 mutant yeast, primary screen, luminescence, uHTS | AID 463212, 2010 | S. cerevisiae tim23-1 growth, BacTiter-Glo luminescence, 24 h | actives 1.3% (n = 330,000) | inhibition, % at 20 µM;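 active = growth inhibition of the mutant yeast at or above 50%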;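 note: temperature-sensitive mutant grown at 25 °C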
tim10-1 inh: growth inhibitors of tim10-1 mutant yeast, primary screen, luminescence, uHTS; S. cerevisiae tim10-1 ts strain growth, BacTiter-Glo, 24 h; inhibition, % at 20 µM; actives 2.2% (n = 330,000);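 active = inhibition of at least 40%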;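 note: mutant grown at 25 °C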
NALP3 yeast inh: NALP3 inflammasome inhibitors in reconstituted yeast, primary screen, luminescence, uHTS; Yeast reconstituted NLRP3/ASC/caspase-1, beta-gal luminescence, 24 h; AID 2825, 2010; inhibition, % at 10 µM; actives 0.39% (n = 330,000);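 active = inhibition of 50% or more; inactive = inhibition below 50%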
NALP1 inh: NALP1 inflammasome inhibitors in reconstituted yeast, colorimetric, S. cerevisiae, triplicate retest. S. cerevisiae NALP1/ASC/caspase-1 growth, X-gal OD620, 72 h. AID 2071, 2009. inhibition, % at 10 µM. actives 0.61% (n = 280,000); in the data active = inhibition mostly above about 24%, no sharp cut-off; inactive = mostly below about 32%
tim10-1 conf: growth inhibitors of tim10-1 mutant yeast, confirmation, single concentration, luminescence, S. cerevisiae | shares compounds with tim10-1 inh | S. cerevisiae tim10-1 ts strain growth, BacTiter-Glo, 24 h | inhibition, % at 20 µM | actives 56% (n = 7,400);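 active = inhibition of yeast growth at or above a set limit in either of two repeat tests at 20 µM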;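 note: tim10-1 mutant grown at permissive 25 °C to find synthetic lethal compounds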
TIM10 conf: growth inhibitors of wild-type TIM10 yeast, confirmation, counter-screen for tim10-1 synthetic lethality project, single concentration, luminescence, S. cerevisiae. inhibition, % at 10 µM. shares compounds with TIM10 inh. actives 63% (n = 4,600). S. cerevisiae tim10 strain growth, BacTiter-Glo luminescence, 24 h;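 active = inhibition of yeast growth at or above a set limit in either of two replicates at 10 µM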; note: this counterscreen used the strain with wild-type TIM10
tim23-1 confirm: tim23-1 mutant yeast growth inhibitors, confirmation, luminescence, single concentration; shares compounds with tim23-1 inh; S. cerevisiae tim23-1 growth, BacTiter-Glo luminescence, 24 h; inhibition, % at 20 µM; actives 83% (n = 4,400); AID 463218, 2010;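 active = inhibition above about 39% in either of two replicate wells at 20 µM, limit read from the data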;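 note: temperature-sensitive tim23-1 mutant grown at 25 °C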
Each line names hits and unclear results; the compound was inactive in the other large screens (follow-up assays come after a bar, where shown). Rows were chosen to be rich in hits. Some 4.2% of all compounds tested hit in one or more screens of this group.

CCCCNC(=O)/C(C#N)=C/c1cccnc1	TIM10 inh 50, tim10-1 inh 44 | tim10-1 conf 35 | TIM10 conf 39
COc1ccc(C(=O)Sc2nncc3ccccc23)cc1	TIM10 inh 41.6, tim10-1 inh 44.9 | tim10-1 conf inactive | TIM10 conf 41.4
CC(C)(C)n1nnnc1C(c1ccc(Cl)cc1)N1CCCc2ccccc21 (stereo not given)	none (no result: PfHsp90 yeast 2)
Cc1cc2c(c(C)nn2-c2ccccc2)c(=O)o1	none
O=c1c2c(n3cnnc3n1-c1ccccc1)-c1ccccc1CC21CCCC1	none
Cc1cc(C)cc(OCCNC(=O)c2cc(S(=O)(=O)N3CCOCC3)ccc2F)c1	none
Cc1nc2ccc(NC(=O)c3ccc(Cl)c(NC(=O)c4cccs4)c3)cc2s1	none
Cc1oc2c(O)c(O)ccc2c(=O)c1-c1cnn(-c2ccccc2)c1	none (no result: PfHsp90 yeast 2)
CC(C)Cc1nc2oc3c(N4CCN(CCO)CC4)ncnc3c2c2c1CCCC2	TIM10 inh 44, tim10-1 inh 52 | tim10-1 conf 37 | TIM10 conf inactive
CCC1Oc2ccccc2N(CC(=O)NCc2ccco2)C1=O (stereo not given)	none
CSc1nc2ccc(NS(=O)(=O)c3c(Cl)cccc3Cl)cc2s1	tim23-1 inh 52, tim10-1 inh 43 | tim10-1 conf 30 | tim23-1 confirm 57
CCOC(=O)C(C(=O)OCC)C(C(=O)OCC)N1CCOCC1 (stereo not given)	TIM10 inh 68, tim23-1 inh 57, tim10-1 inh 63, NALP1 inh 101 (no result: PfHsp90 yeast 2) | tim10-1 conf 60 | TIM10 conf 71 | tim23-1 confirm 59
Cc1occc1C(=O)O/N=C(\N)c1ccc(Cl)cc1	TIM10 inh 47.2, tim23-1 inh 82.3, tim10-1 inh 65.6 (no result: NALP1 inh) | tim10-1 conf inactive | TIM10 conf 38.4 | tim23-1 confirm 76.5
c1ccc2c(c1)ncc1cccn12	none
O=c1c2cc(Cl)ccc2nc(-c2ccccc2)n1O	tim23-1 inh 59.5, tim10-1 inh 48.2 | tim10-1 conf inactive | tim23-1 confirm 63.7
Cc1ccc(S(=O)(=O)Nc2ccc(Br)cc2/C=N/n2cnnc2)cc1	tim23-1 inh 77, tim10-1 inh 41 | tim10-1 conf 35 | tim23-1 confirm 72
Cc1ccc(NC(=O)COc2ccccc2C(=O)Nc2ccccc2)cc1Cl	none
COc1cccc(CN2C(=NC(=O)C3CC3)SC3CS(=O)(=O)CC32)c1 (stereo not given)	none
O=C(Cn1nc(Cl)nc1Cl)c1cc2ccccc2oc1=O	TIM10 inh 57, tim23-1 inh 72, tim10-1 inh 59 | tim10-1 conf 53 | TIM10 conf 44 | tim23-1 confirm 69
COc1ccc(S(=O)(=O)NCc2ccc(C)cc2)cc1	tim23-1 inh 56, tim10-1 inh 48 | tim10-1 conf inactive | tim23-1 confirm 43
COc1ccc2c(c1OC)C(=O)N1N=C(c3ccc(Br)cc3)CC21 (stereo not given)	TIM10 inh 40.0, tim10-1 inh 48.2 | tim10-1 conf 40.3 | TIM10 conf inactive
O=c1/c(=C/c2cccc3ccccc23)sc2ncnn12	tim23-1 inh 69, tim10-1 inh 46 (no result: PfHsp90 yeast 2) | tim10-1 conf inactive | tim23-1 confirm 74
CC(=O)/C(=N\Nc1ccccc1Cl)Sc1nnc(-c2ccccc2)n1-c1ccccc1	none
Clc1ccccc1CNc1ncnc2nc[nH]c12	none
CCOc1ccccc1NC(=O)c1nc(S(=O)(=O)Cc2cccc(C)c2)ncc1Cl	TIM10 inh 41, tim23-1 inh 81, tim10-1 inh 44 | tim10-1 conf 44 | TIM10 conf 71 | tim23-1 confirm 83
COCCn1cnnc1SCC(=O)Nc1sccc1C(N)=O	none
Cc1ccc(NC(=O)CN2C(=O)S/C(=C/c3ccncc3)C2=O)cc1	TIM10 inh 42, tim23-1 inh 56, tim10-1 inh 45 | tim10-1 conf 42 | TIM10 conf 43 | tim23-1 confirm 51
Cc1[nH]c2ccc(C(=O)N3CCN(c4ccccc4Cl)CC3)cc2c1C	TIM10 inh 40, tim23-1 inh 51, tim10-1 inh 57 | tim10-1 conf inactive | TIM10 conf inactive | tim23-1 confirm 48
O=C(c1cccc(F)c1)N1CCC(c2nc3ccccc3s2)CC1	none
COc1ccc(CCN2CC(C(=O)Nc3nccs3)CC2=O)cc1OC (stereo not given)	none (no result: NALP1 inh)
COc1cc2c(cc1OC)C(c1ccc(-c3ccc(Cl)c(Cl)c3)o1)=NCC2	tim23-1 inh 57, tim10-1 inh 56 | tim10-1 conf 44 | tim23-1 confirm 54
CCCc1cc(C(=O)Nc2cc(C)ccc2O)no1	none
COCCCNC(=O)c1ccc2c3c(onc13)-c1ccccc1C2=O	TIM10 inh 43, tim10-1 inh 53 | tim10-1 conf 42 | TIM10 conf 41
O=C(NCC1COc2ccccc2O1)c1cc(S(=O)(=O)N2CCOCC2)ccc1F (stereo not given)	none (no result: PfHsp90 yeast 2, NALP1 inh)
COc1ccc(C(=O)NC(=S)NC(C)(C)C)cc1Br	TIM10 inh 60, tim23-1 inh 64, tim10-1 inh 40 | tim10-1 conf 47 | TIM10 conf 53 | tim23-1 confirm 77
S=c1[nH]nc(COc2ccccc2)n1/N=C/c1ccc(Br)cc1	none
O=S(=O)(NCCSc1ccc(Cl)cc1)c1ccc(F)cc1	TIM10 inh 41, tim10-1 inh 44 | tim10-1 conf 35 | TIM10 conf inactive
CSc1cc(C)c(OCC(=O)Nc2c(C)nn(C)c2C)c(C)c1	none
Cc1ccc(Cl)cc1NC(=O)CC(O)(C(F)(F)F)C(F)(F)F	tim23-1 inh 53, tim10-1 inh 55 | tim10-1 conf 57 | tim23-1 confirm 56
CC1CC2(CCCCC2)N2C(=O)C(=O)c3cccc1c32 (stereo not given)	tim23-1 inh 69, tim10-1 inh 42 | tim10-1 conf 52 | tim23-1 confirm 79
